Measured values: PubChem BioAssay AID1159580 (chemical genetic matrix, 2015)
Values joined by “and” are separate entries in the source; they are usually repeats but may differ in a detail not shown here. Equal entries are not always repeated. Screen size: about 5,500 compounds; about 2,000 (36%) were called active. Not shown: some 18% with an inconclusive outcome. No stated cut-off is given here; in the data, active means normalized growth mostly below about 0.91 (no sharp cut-off); inconclusive means no clear call, values can overlap the other calls; inactive means mostly above about 0.92. This is one part of the list.

Test: chemical genetic growth profiling, strain panel (AID 1159580);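 further: tested at 20 µM; growth read once vehicle control cultures reached saturation at 30 °C; 1 = growth at the plate median or of vehicle wells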
Conditions: S. cerevisiae deletion strains, growth OD

Measured: normalized growth

COC(=O)C(N)CS (stereo unspecified)
inactive: locus YAL013W, strain DEP1, stronger effect = lower value 0.991 | locus YAL021C, strain ccr4, stronger effect = lower value 0.93 | locus YAL026C, strain drs2, stronger effect = lower value 0.967 | locus YAL030W, strain snc1, stronger effect = lower value 0.993 | locus YBL061C, strain skt5, stronger effect = lower value 0.998 | locus YBR009C, strain hhf1, stronger effect = lower value 0.958 | locus YBR021W, strain FUR4, stronger effect = lower value 0.994 | locus YBR023C, strain chs3, stronger effect = lower value 1.02 | locus YBR171W, strain sec66, stronger effect = lower value 0.984 | locus YBR229C, strain ROT2, stronger effect = lower value 0.992 | locus YBR231C, strain swc5, stronger effect = lower value 0.974 | locus YBR279W, strain paf1, stronger effect = lower value 1.01 | locus YCL011C, strain gbp2, stronger effect = lower value 0.996 | locus YCL016C, strain dcc1, stronger effect = lower value 1.04 | locus YCL029C, strain bik1, stronger effect = lower value 0.964 | locus YCL069W, strain vba3, stronger effect = lower value 0.954 | locus YCR088W, strain abp1, stronger effect = lower value 0.982 | locus YDL005C, strain med2, stronger effect = lower value 1 | locus YDL035C, strain GPR1, stronger effect = lower value 0.978 | locus YDL040C, strain nat1, stronger effect = lower value 0.99 | locus YDL074C, strain BRE1, stronger effect = lower value 0.98 | locus YDL101C, strain DUN1, stronger effect = lower value 0.984 | locus YDL134C, strain PPH21, stronger effect = lower value 0.977 | locus YDL185W, strain tfp1, stronger effect = lower value 0.966 | locus YDL192W, strain arf1, stronger effect = lower value 0.975 | locus YDR001C, strain nth1, stronger effect = lower value 0.984 | locus YDR069C, strain doa4, stronger effect = lower value 0.959 | locus YDR101C, strain arx1, stronger effect = lower value 0.985 | locus YDR137W, strain rgp1, stronger effect = lower value 0.924 | locus YDR150W, strain NUM1, stronger effect = lower value 0.996 | locus YDR159W, strain sac3, stronger effect = lower value 0.929 | locus YDR162C, strain NBP2, stronger effect = lower value 0.985 | locus YDR195W, strain ref2 1.03 | locus YDR297W, strain sur2, stronger effect = lower value 0.98 | locus YDR318W, strain mcm21, stronger effect = lower value 0.93 | locus YDR334W, strain swr1, stronger effect = lower value 0.959 | locus YDR335W, strain msn5, stronger effect = lower value 0.995 | locus YDR388W, stronger effect = lower value 0.951 | locus YDR392W, strain spt3, stronger effect = lower value 0.806 | locus YDR502C, strain sam2, stronger effect = lower value 0.98 | locus YEL003W, strain gim4, stronger effect = lower value 0.966 | locus YEL037C, strain rad23, stronger effect = lower value 0.978 | locus YEL061C, strain CIN8 (second series), stronger effect = lower value 0.966 | locus YEL061C, strain CIN8, stronger effect = lower value 0.997 | locus YER015W, strain faa2, stronger effect = lower value 0.997 | locus YER016W, strain bim1, stronger effect = lower value 0.997 | locus YER110C, stronger effect = lower value 0.991 | locus YER111C, strain swi4, stronger effect = lower value 1.03 | locus YER155C, strain BEM2 (second series), stronger effect = lower value 0.886 | locus YER155C, strain BEM2, stronger effect = lower value 1 | locus YER167W, strain BCK2, stronger effect = lower value 0.971 | locus YFR010W, strain ubp6, stronger effect = lower value 0.94 | locus YGL078C, strain dbp3, stronger effect = lower value 0.988 | locus YGL086W, strain mad1, stronger effect = lower value 0.976 | locus YGL167C, strain pmr1, stronger effect = lower value 0.977 | locus YGL173C, strain kem1, stronger effect = lower value 0.938 | locus YGL227W, strain vid30, stronger effect = lower value 0.971 | locus YGL240W, strain doc1, stronger effect = lower value 0.941 | locus YGL248W, strain PDE1, stronger effect = lower value 0.959 | locus YGL253W, strain hxk2, stronger effect = lower value 0.976 | locus YGR078C, strain PAC10, stronger effect = lower value 0.976 | locus YGR135W, strain pre9, stronger effect = lower value 0.947 | locus YGR229C, strain SMI1, stronger effect = lower value 0.949 | locus YGR252W, strain gcn5, stronger effect = lower value 0.883 | locus YHR013C, strain ard1, stronger effect = lower value 0.938 | locus YHR027C, strain rpn1, stronger effect = lower value 0.97 | locus YHR030C, strain SLT2, stronger effect = lower value 0.99 and 1.05 | locus YHR079C, strain IRE1 (second series), stronger effect = lower value 0.964 | locus YHR079C, strain IRE1, stronger effect = lower value 1.04 | locus YHR094C, strain hxt1, stronger effect = lower value 0.991 | locus YHR129C, strain ARP1, stronger effect = lower value 0.992 | locus YHR142W, strain chs7, stronger effect = lower value 1 | locus YHR200W, strain rpn10, stronger effect = lower value 0.973 | locus YIL066C, strain RNR3, stronger effect = lower value 0.975 | locus YIL073C, strain SPO22, stronger effect = lower value 0.903 | locus YIL125W, strain kgd1, stronger effect = lower value 0.991 | locus YIR030C, strain dcg1, stronger effect = lower value 0.984 | locus YJL092W, strain hpr5, stronger effect = lower value 0.995 | locus YJL095W, strain BCK1 (second series), stronger effect = lower value 0.995 | locus YJL095W, strain BCK1, stronger effect = lower value 0.929 and 1.04 | locus YJL115W, strain asf1, stronger effect = lower value 0.977 | locus YJL129C, strain trk1, stronger effect = lower value 1.01 | locus YJL134W, strain LCB3, stronger effect = lower value 0.996 | locus YJL154C, strain vps35, stronger effect = lower value 0.97 | locus YJL164C, strain tpk1, stronger effect = lower value 0.965 | locus YJL166W, strain qcr8, stronger effect = lower value 0.961 | locus YJL168C, strain set2, stronger effect = lower value 0.979 | locus YJL187C, strain SWE1 (second series), stronger effect = lower value 0.972 | locus YJL187C, strain SWE1, stronger effect = lower value 0.998 | locus YJR043C, strain POL32, stronger effect = lower value 0.977 | locus YJR066W, strain TOR1, stronger effect = lower value 0.998
